Source: PubChem BioAssay
TAG inh – inhibitors of triacylglycerol accumulation; inhibition, % at 12.5 µM; 230,000 compounds, 0.66% hits; H9c2 cells, Nile Red lipid (TAG) fluorescence; cells loaded with 200 µM oleic acid;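 active means pattern-corrected inhibition of lipid staining of at least 50% with the nuclear-stain viability signal not falling by more than 50%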
Jurkat NFkB inh – lowers PMA/ionomycin-induced NF-kB signal in Jurkat cells. PMA/ionomycin-induced NF-kB luciferase reporter, luminescence. inhibition, % at 4 µM. 330,000 compounds, 0.53% hits; in the data active means inhibition above about 50%
697 NFkB inh – lowers PMA/ionomycin-induced NF-kB signal in 697 B cells; inhibition, % at 4 µM; 330,000 compounds, 0.33% hits; 697 B-cell NF-kB luciferase reporter, 16 h; in the data active means inhibition above about 35%
H9c2 protect – myocardial damage modulation in H9c2 cells. H9c2 cardiomyocytes, H2O2 injury protection, ATPLite, 2 h. protection from H2O2 cell death, % at 20 µM. 360,000 compounds, 0.63% hits. AID 588492;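 active means compounds giving at least 50% protection of heart cells from peroxide-induced death in the single-dose screen, raw or plate-pattern-corrected value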
Gli-Sufu antag – Gli-Sufu pathway antagonism; AID 588413; inhibition, % at 5 µM; Sufu-KO-LIGHT fibroblasts, Gli luciferase reporter luminescence; 340,000 compounds, 0.74% hits;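 active means inhibition above about 55%, limit read from the data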
COUP-TFII inh – inhibitors of human COUP-TFII (NR2F2); 370,000 compounds, 0.7% hits; inhibition, % at 8.6 µM; HEK293T NGFI-A luciferase reporter, luminescence; AID 686940; P24468;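 active means inhibition above a per-plate cutoff, mean inhibition of test wells between control levels plus 3 SD, cut at about 38% in these data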;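 further: cells cotransfected with COUP-TFII expression vector driving the NGFI-A reporter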
Target sequence (P24468 whole entry, looked up): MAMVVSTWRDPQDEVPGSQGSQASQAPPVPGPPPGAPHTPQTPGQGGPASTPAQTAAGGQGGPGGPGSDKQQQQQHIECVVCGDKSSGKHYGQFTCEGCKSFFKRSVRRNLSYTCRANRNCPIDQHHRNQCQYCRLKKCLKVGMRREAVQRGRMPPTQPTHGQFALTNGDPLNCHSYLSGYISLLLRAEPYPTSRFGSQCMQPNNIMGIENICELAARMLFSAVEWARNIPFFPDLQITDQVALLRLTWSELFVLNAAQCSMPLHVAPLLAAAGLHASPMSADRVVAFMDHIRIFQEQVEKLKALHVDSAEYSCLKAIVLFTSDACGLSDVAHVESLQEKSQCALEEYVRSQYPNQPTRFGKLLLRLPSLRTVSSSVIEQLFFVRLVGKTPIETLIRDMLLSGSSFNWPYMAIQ
TAG conf – confirmation of triacylglycerol accumulation inhibitors | shares compounds with TAG inh | H9c2 lipid accumulation, Nile Red fluorescence; cells loaded with 200 µM oleic acid | inhibition, % at 12.5 µM | 990 compounds, 71% hits | AID 651629;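 active means mean inhibition across replicates of 40% or more; inactive means mean inhibition below 40%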
Of the large screens only hits and unclear results are named; the others gave an inactive call (follow-up assays come after a bar, where shown); ! = a repeat was not active. The list is not random: actives were taken first. Their share in the collection is about 2.6%.

NC(=O)N/N=C/c1c(Sc2nnnn2-c2ccccc2)nc2ccccn2c1=O	TAG inh 52 | TAG conf 64
Oc1ccc(Nc2nc(NCC3CCCO3)c3ccccc3n2)cc1 (stereo not drawn)	TAG inh 50 | TAG conf inactive
C=CCC[C@H](Cc1ccc(F)cc1)C(=O)OC[C@H](C)NC(=O)[C@@H](CC=C)CC(=O)N[C@H](CO)Cc1ccccc1	TAG inh 55 | TAG conf 44
COc1cccc(Cn2c(NCC(C)C)nc3c2c(=O)n(C)c(=O)n3C)c1	none
CCOC(=O)CC1C(=O)NCCN1C(=O)c1ccc(Cl)cc1 (stereo not drawn)	none (no result: TAG inh)
O=C(Nc1ccccc1SC(=O)c1ccccc1)c1ccccc1	none (no result: Jurkat NFkB inh, 697 NFkB inh, Gli-Sufu antag)
NC(Cc1ccc(C(F)(F)F)cc1)c1csc(Nc2ccc(C(=O)NCCCO)cn2)n1 (stereo not drawn)	TAG inh 57 (no result: Jurkat NFkB inh, 697 NFkB inh, Gli-Sufu antag) | TAG conf inactive
COc1ccc(CC(N)c2csc(NC(=O)Nc3ccccc3-c3ccccc3)n2)cc1 (stereo not drawn)	TAG inh 73 (no result: Jurkat NFkB inh, 697 NFkB inh, Gli-Sufu antag) | TAG conf 87
Nc1nc2c(ncn2[C@@H]2O[C@H](C(=O)N[C@H](Cc3ccccc3)C(=O)NCc3ccc4c(c3)OCO4)[C@@H](O)[C@H]2O)c(=O)[nH]1	none (no result: TAG inh, Jurkat NFkB inh, 697 NFkB inh, H9c2 protect, Gli-Sufu antag)
c1ccn2cc(-c3ccc4c(c3)OCCO4)nc2c1	none
Nc1ncnc(N)c1NC(=O)c1ccccc1	none (no result: TAG inh, Jurkat NFkB inh, 697 NFkB inh, H9c2 protect, Gli-Sufu antag)
CSc1ccc(/C=C/C(=O)c2ccc(NC(=O)Cc3ccccc3)cc2)cc1	TAG inh 59 | TAG conf inactive
CC(=O)c1ccc(-c2ccc(C(=O)NCC(c3ccc(F)cc3)N3CCOCC3)o2)cc1 (stereo not drawn)	none
COc1cc(C2c3cc4c(cc3OC(C)(N3CCCC3)C2C)OCO4)cc(OC)c1OC (stereo not drawn)	TAG inh 56 (no result: Jurkat NFkB inh, 697 NFkB inh) | TAG conf 56
O=C(Nc1cccc(NS(=O)(=O)c2ccc(S(=O)(=O)NC3CC3)cc2)c1)c1ccccn1	TAG inh 56 | TAG conf inactive
CC1CCN(c2ccc(C(=O)O)cc2NS(=O)(=O)c2ccc(C(C)(C)C)cc2)CC1	none (no result: TAG inh, Jurkat NFkB inh, 697 NFkB inh, H9c2 protect, Gli-Sufu antag)
COc1ccc(C(=O)Nc2ccc(-c3nnn(CC(=O)NCc4ccco4)n3)cc2)cc1	TAG inh 53 | TAG conf inactive
CC(C)(C)c1cc(NCc2ccccn2)n2ncc(-c3ccc(Cl)cc3)c2n1	TAG inh 52 | TAG conf 44
C[C@@H]1ON(C)[C@H]2C[C@H]3c4[nH]c5cccc(-c6ccccc6F)c5c4CCN3C(=O)[C@@H]12	none (no result: TAG inh, Jurkat NFkB inh, 697 NFkB inh, H9c2 protect, Gli-Sufu antag)
COCCNC(=S)N(C)[C@H]1C[C@H]2c3[nH]c4c(-c5ccccc5)cccc4c3CCN2C[C@H]1[C@H](C)O	none (no result: TAG inh, Jurkat NFkB inh, 697 NFkB inh, H9c2 protect, Gli-Sufu antag)
Cc1ccccc1N1CCN(S(=O)(=O)c2ccc3c(c2)n(C)c(=O)c(=O)n3C)CC1	none (no result: TAG inh, Jurkat NFkB inh, 697 NFkB inh, H9c2 protect, Gli-Sufu antag)
COc1cc(NC(=O)Nc2nc(C(N)CCc3ccccc3)cs2)cc(OC)c1OC (stereo not drawn)	TAG inh 83 (no result: Jurkat NFkB inh, 697 NFkB inh, Gli-Sufu antag) | TAG conf 89
O=C(CN(CC1CCCO1)S(=O)(=O)c1ccc(S(=O)(=O)NC2CC2)cc1)Nc1ccccc1 (stereo not drawn)	TAG inh 51 | TAG conf inactive
Cc1nc(C(=O)Nc2ccccc2Cl)cc2c1[nH]c1ccccc12	TAG inh 75 | TAG conf 55
CCN(CC)CCCN(C(=O)c1cccs1)c1nc(-c2ccc(OC)cc2)cs1	TAG inh 55 (no result: COUP-TFII inh) | TAG conf 47
CCOCCCNC(=O)c1cc2c(s1)-c1ccccc1SC2	none (no result: TAG inh)
CCOc1ccccc1NC(=O)N1CCCC1C(=O)Nc1ccc(-n2cnnn2)c(C)c1 (stereo not drawn)	TAG inh 56 | TAG conf inactive
Cc1cc(C)c2nc(-c3ccncc3)cc(C(=O)N3CCN(Cc4ccccc4Cl)CC3)c2c1	TAG inh 62 | TAG conf 59
Cc1ccc(C(=O)OCC(=O)Nc2cccc(S(=O)(=O)NC3=NCCCCC3)c2)c(C)c1	TAG inh 78 (no result: Gli-Sufu antag) | TAG conf inactive
COc1ccc(NC(=O)C(CC(C)C)NC(=O)C2CCCCC2)c(OC)c1 (stereo not drawn)	none
COc1cc(OC)nc(Nc2nc(C(N)Cc3ccc(Cl)cc3)cs2)n1 (stereo not drawn)	TAG inh 58 (no result: Jurkat NFkB inh, 697 NFkB inh, Gli-Sufu antag) | TAG conf 46
Cc1cc(C(F)(F)F)n2ncc(-c3ccc(F)cc3)c2n1	none
O=C(CSc1ccc(-c2cccc([N+](=O)[O-])c2)nn1)N1CCCC1	TAG inh 60 | TAG conf inactive
O=S(=O)(c1ccc(-c2ccccc2)cc1)N1CCCCC1	none
N#C/C(=C\Nc1ccc2cn[nH]c2c1)c1nc(-c2ccc(Cl)cc2)cs1	TAG inh 78 | TAG conf 83
CC(=O)Nc1nc(C)c(-c2csc(Nc3ccc(O)cc3)n2)s1	none (no result: TAG inh, COUP-TFII inh)
Cc1cc(=O)oc(C)c1C(=O)Nc1cccc(F)c1	TAG inh 51 | TAG conf inactive
CC1(C)Cc2c(C#N)c(SCC(=O)c3ccccc3)nc(N3CCOCC3)c2CS1	TAG inh 51 | TAG conf 59
CSc1ccccc1OCc1cc(C(=O)NC(C)c2cnn(C)c2)no1 (stereo not drawn)	none
COc1ccc(NC(=O)O[C@@H](C)[C@@H]2CN3CCc4c([nH]c5ccc(-c6ccc(OC)cc6)cc45)[C@@H]3C[C@@H]2N(C)C(=O)Nc2ccc(OC)cc2)cc1	TAG inh 72 (no result: Jurkat NFkB inh, 697 NFkB inh, Gli-Sufu antag) | TAG conf 72
O=C(C(=O)N1CCN(S(=O)(=O)c2cccc3ccccc23)CC1)c1cccc(C(F)(F)F)c1	none (no result: TAG inh, Jurkat NFkB inh, 697 NFkB inh, H9c2 protect, Gli-Sufu antag)
Cc1cccc(NC(=O)C(C)Sc2nc3ccccc3c(=O)n2CCCN2CCOCC2)c1 (stereo not drawn)	TAG inh 53 | TAG conf 57
COC(=O)CC1C(=O)NCCN1C(=O)c1ccc(S(=O)(=O)N2CCOCC2)cc1 (stereo not drawn)	TAG inh 61 | TAG conf inactive
Cc1ccc(NC(=O)Cn2nnc(-c3ccccc3NC(=O)c3cccs3)n2)cc1	TAG inh 57 | TAG conf 71
Cc1cc(-n2c(C)cc(C(=O)CSc3nc4ccccc4c(=O)n3Cc3ccco3)c2C)no1	TAG inh 55 | TAG conf inactive
COc1ccc(C[N+]2=C(N)NC3=C4CCCCC4n4c(=O)n(-c5ccccc5)c(=O)n4C3C2)c(OC)c1 (stereo not drawn)	none (no result: TAG inh, Jurkat NFkB inh, 697 NFkB inh, H9c2 protect, Gli-Sufu antag)
CN(Cc1ccccc1)C(=O)c1cccc(NC(=O)Cc2ccc(NC(=O)C3CCCN(S(=O)(=O)c4cccc([N+](=O)[O-])c4)C3)cc2)c1 (stereo not drawn)	none (no result: TAG inh, Jurkat NFkB inh, 697 NFkB inh, H9c2 protect, Gli-Sufu antag)
Cc1ccc(CNC(=O)c2ccc(N3CCC4(CC3)CC(c3ccccc3)=NO4)c(NC(=O)c3cccc(C)c3)c2)cc1	none
F[B-](F)(F)c1cncnc1	none (no result: TAG inh, Jurkat NFkB inh, 697 NFkB inh, H9c2 protect, Gli-Sufu antag)
